Laboratory results from PubChem BioAssay (NCI).
About 79,000 compounds went through this panel and 15% of them were active in at least one assay; those are over-represented in the sample as a whole. The source made the active and inactive calls. No stated cut-off is given here; in the data, active means growth inhibition above about 70%; inactive means the rest.

Key:
[1] = NCI Yeast Anticancer Drug Screen. Data for the rad52 strain (AID 147);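 further: 0% = growth of vehicle-treated control cultures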; details: S. cerevisiae rad52 mutant growth inhibition, active compounds read high
Summary of the method: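 Read-out: growth inhibition versus vehicle-treated controls. Cells were a DNA repair-deficient yeast strain treated with compounds.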

[2] = NCI Yeast Anticancer Drug Screen. Data for the wt1 strain (AID 149);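 further: 0% = growth of vehicle-treated wt1 cultures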; details: S. cerevisiae wt1 strain (SPY 50644) growth inhibition, active compounds read high
Summary of the method: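 The wt1 strain was treated with compounds, and growth was compared with vehicle-treated cultures to give inhibition.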

[3] = NCI Yeast Anticancer Drug Screen. Data for the rad50EPP+ strain (AID 151);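 further: 0% = growth of vehicle-treated control cultures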; details: S. cerevisiae rad50 mutant strain, active compounds read high
Summary of the method: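 Growth inhibition read against vehicle controls in rad50EPP+ yeast, a strain altered in DNA damage repair, after compound exposure.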

[4] = NCI Yeast Anticancer Drug Screen. Data for the mgt1 strain (AID 153); details: S. cerevisiae mgt1 mutant growth inhibition, active compounds read high
Summary of the method: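 mgt1 yeast grown with test compound; read-out is growth inhibition versus vehicle-treated cultures.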

[5] = NCI Yeast Anticancer Drug Screen. Data for the rad50 strain (AID 155);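 further: 0% = growth of vehicle-only cultures of the same strain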; details: S. cerevisiae rad50 strain growth inhibition, active compounds read high
Summary of the method: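 Cells are treated with compound, grown, and their growth is then scored against vehicle-only cultures of the same repair-deficient yeast strain.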

[6] = NCI Yeast Anticancer Drug Screen. Data for the mec2-1 strain (AID 157); details: S. cerevisiae mec2-1 strain, active compounds read high
Summary of the method: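 Yeast mec2-1 mutant treated with compound. Readout: growth inhibition vs vehicle controls.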

[7] = NCI Yeast Anticancer Drug Screen. Data for the rad14 strain (AID 159);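 further: 0% = growth of vehicle-treated control cultures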; details: S. cerevisiae rad14 strain growth inhibition, active compounds read high
Summary of the method: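 Readout: yeast growth inhibition, referenced to vehicle-only cultures. Strain bears a defined alteration in DNA damage repair.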

[8] = NCI Yeast Anticancer Drug Screen. Data for the sgs1 mgt1 strain (AID 161);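 further: 0% = growth of cultures given vehicle only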; details: S. cerevisiae sgs1 mgt1 strain, active compounds read high
Summary of the method: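 Read-out: growth inhibition vs vehicle controls. Cells: mutant yeast strain deficient in DNA damage repair.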

[9] = NCI Yeast Anticancer Drug Screen. Data for the cln2 rad14 strain (AID 165);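 further: 0% = growth equal to vehicle treated cultures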; details: S. cerevisiae cln2 rad14 strain, active compounds read high
Summary of the method: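 cln2 rad14 yeast strain; compound exposure; growth inhibition read vs vehicle controls.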

[10] = NCI Yeast Anticancer Drug Screen. Data for the bub3 strain (AID 167); details: S. cerevisiae bub3 mutant strain, active compounds read high
Summary of the method: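 Part of a panel of yeast mutants defective in DNA damage repair or cell cycle regulation. Each strain is grown with compound, and inhibition is calculated relative to solvent-treated cultures.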

[11] = NCI Yeast Anticancer Drug Screen. Data for the wt2 strain (AID 169);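 further: 0% = growth of vehicle-treated yeast cultures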; details: S. cerevisiae wt2 strain growth inhibition, active compounds read high
Summary of the method: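 Read-out: growth inhibition versus vehicle-treated control cultures after compound exposure of the yeast strain.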

[12] = NCI Yeast Anticancer Drug Screen. Data for the mlh1 strain (AID 171);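 further: 0% = growth of vehicle-treated control cultures of the same strain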; details: S. cerevisiae mlh1 strain growth inhibition, active compounds read high
Summary of the method: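 Read-out: growth inhibition versus vehicle controls. Strain: engineered yeast with a defined DNA repair or cell cycle defect, compound-treated.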

[13] = NCI Yeast Anticancer Drug Screen. Data for the sgs1 strain (AID 173);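 further: 0% = growth of vehicle-only control cultures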; details: S. cerevisiae sgs1 mutant, active compounds read high
Summary of the method: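 Read-out: yeast growth inhibition relative to vehicle controls, following compound exposure of a strain with a defined DNA repair/cell cycle alteration.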

[14] = NCI Yeast Anticancer Drug Screen. Data for the mlh1 rad18 strain (AID 175); details: S. cerevisiae mlh1 rad18 strain growth inhibition, active compounds read high
Summary of the method: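 Yeast w/ defined DNA-repair lesions; compound exposure; growth vs vehicle controls → % inhibition.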

[15] = NCI Yeast Anticancer Drug Screen. Data for the rad18 strain (AID 177); details: S. cerevisiae rad18 mutant growth inhibition, active compounds read high
Summary of the method: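 Readout: growth inhibition vs vehicle controls. Cells: genetically altered yeast strain, DNA repair defect.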

[16] = at 5.0 µM (retest, dose inferred, filed as 0.5)
[17] = at 50.0 µM (retest, dose inferred, filed as 5.0)

Measured: growth inhibition

Cc1ccc(NN(NC(=O)OC(C)C)C(=O)OC(C)C)cc1
inactive: [1]; at 1.2 µM -2% | [1]; at 3.7 µM -2% | [1]; at 11.0 µM 0% | [1]; at 33.0 µM 8% | [1]; at 100.0 µM 17% | [2]; at 1.2 µM 2% | [2]; at 3.7 µM 7% | [2]; at 11.0 µM 4% | [2]; at 33.0 µM 7% | [2]; at 100.0 µM 11% | [3]; at 1.2 µM 5% | [3]; at 3.7 µM 13% | [3]; at 11.0 µM 25% | [3]; at 33.0 µM 50% | [3]; at 100.0 µM 64% | [4]; at 1.2 µM 0% | [4]; at 3.7 µM -3% | [4]; at 11.0 µM 1% | [4]; at 33.0 µM 14% | [4]; at 100.0 µM 13% | [5]; at 1.2 µM -1% | [5]; at 3.7 µM 0% | [5]; [16] 3% | [5]; at 11.0 µM -1% | [5]; at 33.0 µM 8% | [5]; [17] 35% | [5]; at 50.0 µM 23.1% | [5]; at 100.0 µM 13% | [6]; at 1.2 µM 3% | [6]; at 3.7 µM 5% | [6]; [16] 1% | [6]; at 11.0 µM 8% | [6]; at 33.0 µM 13% | [6]; [17] 5% | [6]; at 50.0 µM 6.1% | [6]; at 100.0 µM 15% | [7]; at 1.2 µM -2% | [7]; at 3.7 µM -1% | [7]; at 11.0 µM -1% | [7]; at 33.0 µM 1% | [7]; at 100.0 µM 8% | [8]; [16] 15% | [8]; [17] 19% | [8]; at 50.0 µM 29.6% | [9]; [16] 14% | [9]; [17] 27% | [9]; at 50.0 µM 28.6% | [10]; at 1.2 µM -5% | [10]; at 3.7 µM -3% | [10]; [16] 17% | [10]; at 11.0 µM -1% | [10]; at 33.0 µM 6% | [10]; [17] 38% | [10]; at 50.0 µM 2.1% | [10]; at 100.0 µM 17% | [11]; at 1.2 µM -1% | [11]; at 3.7 µM -1% | [11]; at 11.0 µM 0% | [11]; at 33.0 µM 7% | [11]; at 100.0 µM 11% | [12]; at 1.2 µM 0% | [12]; at 3.7 µM 2% | [12]; at 11.0 µM 5% | [12]; at 33.0 µM 7% | [12]; at 100.0 µM 8% | [13]; at 1.2 µM 1% | [13]; at 3.7 µM 1% | [13]; at 11.0 µM 5% | [13]; at 33.0 µM 14% | [13]; at 100.0 µM 15% | [14]; [16] 16% | [14]; [17] 62% | [15]; at 1.2 µM -3% | [15]; at 3.7 µM -4% | [15]; at 11.0 µM 1% | [15]; at 33.0 µM 12% | [15]; at 100.0 µM 21%
active: [14]; at 50.0 µM 78.8%

O=[N+]([O-])/C=C/c1ccc2ccccc2c1
active: [1]; at 3.7 µM 72% | [1]; at 11.0 µM 100% | [1]; at 33.0 µM 100% | [1]; at 100.0 µM 99% | [2]; at 11.0 µM 99% | [2]; at 33.0 µM 100% | [2]; at 100.0 µM 100% | [3]; at 3.7 µM 98% | [3]; at 11.0 µM 99% | [3]; at 33.0 µM 99% | [3]; at 100.0 µM 99% | [4]; at 11.0 µM 100% | [4]; at 33.0 µM 100% | [4]; at 100.0 µM 99% | [5]; at 3.7 µM 95% | [5]; at 11.0 µM 100% | [5]; at 33.0 µM 100% | [5]; [17] 90% | [5]; at 50.0 µM 99.1% | [5]; at 100.0 µM 99% | [6]; at 3.7 µM 89% | [6]; at 11.0 µM 100% | [6]; at 33.0 µM 100% | [6]; [17] 96% | [6]; at 50.0 µM 99.2% | [6]; at 100.0 µM 97% | [7]; at 3.7 µM 71% | [7]; at 11.0 µM 99% | [7]; at 33.0 µM 99% | [7]; at 100.0 µM 100% | [8]; [17] 95% | [8]; at 50.0 µM 99.3% | [9]; [16] 98% | [9]; [17] 93% | [9]; at 50.0 µM 98.2% | [10]; [16] 98% | [10]; at 11.0 µM 99% | [10]; at 33.0 µM 99% | [10]; [17] 94% | [10]; at 50.0 µM 98.8% | [10]; at 100.0 µM 99% | [11]; at 11.0 µM 100% | [11]; at 33.0 µM 100% | [11]; at 100.0 µM 99%
inactive: [1]; at 1.2 µM 28% | [2]; at 1.2 µM -1% | [2]; at 3.7 µM 7% | [3]; at 1.2 µM 67% | [4]; at 1.2 µM -1% | [4]; at 3.7 µM 61% | [5]; at 1.2 µM 33% | [5]; [16] 1% | [6]; at 1.2 µM 2% | [6]; [16] 33% | [7]; at 1.2 µM 11% | [8]; [16] -35% | [10]; at 1.2 µM 6% | [10]; at 3.7 µM 61% | [11]; at 1.2 µM -5% | [11]; at 3.7 µM 18%
